Experimental findings from PubChem BioAssay (EPA / NIEHS) are described below.

As usually defined, the AC50 is the midpoint of the concentration-response curve, whichever way the signal moves.

Inconclusive results are not listed. The source made the active and inactive calls. The calls were made as follows: active = hit-call score of the fitted dose curve at least 0.9, where 1 is the maximum; inconclusive = response in the unintended direction; inactive = score below 0.9.

Chain of Nuclear receptor subfamily 1 group I member 2 (Homo sapiens) (O75469 whole entry, looked up): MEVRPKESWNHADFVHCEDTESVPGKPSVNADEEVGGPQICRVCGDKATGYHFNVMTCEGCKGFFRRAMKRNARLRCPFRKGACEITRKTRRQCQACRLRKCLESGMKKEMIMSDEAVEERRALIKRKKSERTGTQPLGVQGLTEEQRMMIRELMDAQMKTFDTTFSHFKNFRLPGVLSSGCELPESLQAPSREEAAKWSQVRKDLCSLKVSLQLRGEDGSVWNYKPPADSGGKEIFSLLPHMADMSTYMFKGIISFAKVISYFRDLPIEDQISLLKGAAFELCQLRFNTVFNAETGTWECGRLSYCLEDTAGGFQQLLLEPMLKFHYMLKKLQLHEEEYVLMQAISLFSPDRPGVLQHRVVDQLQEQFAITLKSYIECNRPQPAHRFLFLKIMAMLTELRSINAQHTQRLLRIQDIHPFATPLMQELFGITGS

The test addresses Nuclear receptor subfamily 1 group I member 2 (Homo sapiens) (UniProt O75469). As to the kind of experiment: ATG_PXR_TRANS: Attagene TRANS-FACTORIAL HepG2 Assay for human Pregnane X Receptor (PXR) (AID 2283008). The protocol: ATG_TRANS is a cell-based, multiplexed-readout assay that uses HepG2, a human liver cell line, with measurements taken at 24 hours after chemical dosing in a 24-well plate.ATG_PXR_TRANS is one of 30 assay component(s) measured or calculated from the ATG_TRANS assay. It is designed to make measurements of mRNA induction, a form of inducible reporter, as detected with fluorescence intensity signals by Reverse transcription polymerase chain reaction (RT-PCR) and Capillary electrophoresis technology.Data from the assay component ATG_PXR_TRANS was analyzed into 1 assay endpoint. This assay endpoint, ATG_PXR_TRANS, was analyzed in the positive analysis fitting direction relative to DMSO as the negative control and baseline of activity. Using a type of inducible reporter, measures of mRNA for gain-of-signal activity can be used to understand the reporter gene at the transcription factor-level as they relate to the gene NR1I2. Furthermore, this assay endpoint can be referred to as a primary readout, because this assay has produced multiple assay endpoints where this one serves a reporter gene function. To generalize the intended target to other relatable targets, this assay endpoint is annotated to the nuclear receptor intended target family, where the subfamily is non-steroidal.
Human liver HepG2 cells are transiently transfected with multiple reporter transcription units (MRTUs) in 6-well plates using FuGene 6 reagent (Roche; 3 ml FuGene/1 mg DNA). The MRTU constructs are regulated by a cis-regulating element (promoter). […] A major difference between the CIS and TRANS system is that in CIS activities of endogenous TFs are measured, whereas the TRANS assay evaluates changes in activities of exogenous, chimeric NR-Gal4 proteins. […] At the end of 24 hour incubation, total RNA was isolated using TriZol reagent (Invitrogen). The isolated RNA is then reverse-transcribed using oligo(dT) primer and Mo-MLV reverse transcriptase (Invitrogen) with DNAse I (Ambion) treatment for 30 min. The one-tenth of the produced cDNA was amplified by PCR using Taq DNA polymerase (Invitrogen) and two reporter sequence-specific primers. The PCR products were fluorescently labeled by primer extension with 6-arboxyfluorescein (6-FAM) 5'-labeled reporter sequence-specific primer (2 min at 95 C, 20 s at 68 C and 10 min at 72 C) and these products were digested with 5U of HpaI (New England Biolabs) for 2h at 37 C. The fragments were purified using Qiaquick PCR columns (Qiagen), analyzed on an ABI 3130xL genetic analyzer (Applied Biosystems) with peak positions identified by using a set of X-rhodamine (ROX)-labeled MapMarker1000 molecular weight standards (BioVentures). The raw capillary electrophoresis data was processed using Attagraph software (Attagene).
As to `COC(=O)c1ccccc1S(=O)(=O)NC(=O)Nc1nc(C)cc(C)n1`, the outcome was inactive. Regarding `C=C(Cl)Cl`, the outcome was inactive. `CC=Cc1ccc2c(c1)OCO2`: the call was inactive. Regarding `CCOP(=O)(OCC)OCC`, the outcome was inactive.

For `c1ccc(Nc2ccc3ccccc3c2)cc1`, the AC50 is 7.59 µM (active). Regarding `CCCCOP(=O)(O)OCCCC`, the compound was called inactive.

`COc1cc(OC)c(OC)cc1C=O`: the compound was called inactive. As for `CC(=O)C=Cc1ccccc1`, the AC50 was 35.9 µM (active). Regarding `C=C(Cl)CCl`, the outcome was inactive. As to `CC[N+](=O)[O-]`, the call was inactive. On to `NNc1ccccc1`, for which the AC50 was 36.6 µM (active).

For the compound `COc1ncc(F)c2nc(S(=O)(=O)Nc3c(F)cccc3F)nn12`, the call was inactive. Take `O=c1c2ccccc2c(=O)c2c1cc(Cl)c1[nH]c3c([nH]c12)c(Cl)cc1c(=O)c2ccccc2c(=O)c13`: the AC50 is 10.1 µM (active). Consider `CC1(C)C(=O)NC(=O)NC1=O`, for which the result was inactive. The same measure, in the same setting: under `O=S(=O)(O)O` stands “inactive”; under `[CH3][Sn]([CH3])([Cl])[Cl]`, “inactive”. Consider `CN1C[C@H](C(=O)N[C@]2(C)O[C@@]3(O)[C@@H]4CCCN4C(=O)[C@H](Cc4ccccc4)N3C2=O)C=C2c3cccc4[nH]cc(c34)C[C@H]21`, for which the AC50 was 0.534 µM (active). Turning to `Cl/C=C\CCl`, the call was inactive. As for `Cc1ccc(N(SC(F)(Cl)Cl)S(=O)(=O)N(C)C)cc1`, the call was inactive.

Turning to `Nc1c(Cl)c(Cl)c(Cl)c(Cl)c1Cl`, the AC50 is 13.3 µM (active). In the case of `CC(C)(C)C(=O)CCl`, the compound was called inactive. Same read-out and setting: under `CCc1cc(C)cc(CC)c1-c1c(OC(=O)C(C)(C)C)n2n(c1=O)CCOCC2` stands “inactive”. On the same count and under the same terms, under `O=C(CCl)c1ccccc1` stands “inactive”; under `CC1CCCC1.[C-]#[O+].[C-]#[O+].[C-]#[O+].[Mn]`, “inactive”. For `O=C(O)CCCc1ccc(N(CCCl)CCCl)cc1`, the compound was called inactive. Turning to `Cc1ccc(C)c2ccccc12`, the AC50 is 51.3 µM (active).

Regarding `Cc1cc(C)c(C2=C(OC(=O)CC(C)(C)C)C3(CCCC3)OC2=O)c(C)c1`, the outcome was inactive. With `O=C1C(Cl)=C(Cl)C(=O)C(Cl)=C1Cl`, the result was inactive. On to `CC(=O)c1cc2c(cc1C)C(C)(C)C(C)CC2(C)C` (stereo not given), for which the AC50 is 3.25 µM (active). As to `O=C1C=CC(=O)C=C1`, the result was inactive. `C=CCN(CC=C)C(=O)C(Cl)Cl`: the call was inactive.

With `[CH3][Sn]([Cl])([Cl])[Cl]`, the compound was called inactive. Regarding `CCC[N+](=O)[O-]`, the compound was classed as inactive. In the case of `CN1C(=O)CCS(=O)(=O)C1c1ccc(Cl)cc1` (stereo not given), the result was inactive. Consider `c1cc(OCC2CO2)ccc1Cc1ccc(OCC2CO2)cc1` (stereo not given), for which the AC50 is 20.6 µM (active). For `O=CNC(N1CCN(C(NC=O)C(Cl)(Cl)Cl)CC1)C(Cl)(Cl)Cl` (stereo not given), the AC50 was 6.57 µM (active).

`COC(=O)COc1ccc(Cl)cc1Cl`: the outcome was inactive. For the compound `COCC(=O)N(c1c(C)cccc1C)N1CCOC1=O`, the AC50 was 27.4 µM (active). As for `Cc1ccccc1CCl`, the call was inactive.

Turning to `O=P(O)(Oc1ccccc1)Oc1ccccc1`, the compound was classed as inactive.
